Assay outcomes (PubChem)
Compounds with a hit are over-represented: about 1.5% of the library has one in this group of screens.
MEX-5 binding = MEX-5 zinc finger RNA-binding disruptors – biochemical, C. elegans, fluorescence polarization, MLPCN library, primary screen; MEX-5/FITC-TCR2 RNA binding; active compounds read low; actives 0.38% (n = 300,000); activity score (negative = inhibition of binding), % at 10 µM;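 active = inhibition past about -25% in most replicates, and total fluorescence under double the plate's negative control median, limit read from the data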;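 note: 0% = DMSO and -100% = 5 µM competing unlabeled TCR2 RNA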
BCLXL inh = inhibitors of human Bcl-xL, primary screen, biochemical, fluorescence polarization, HTS; inhibition, % at 10.9 µM; GST-Bcl-xL / FITC-Bim BH3 peptide fluorescence polarization; Bcl-2-like protein 1 (Homo sapiens), Q07817; actives 0.7% (n = 320,000);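 active = inhibition above the mean of all tested compounds plus 3 SD, cutoff set per campaign, cut at about 30% in these data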;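 note: 0% = DMSO wells and 100% = unlabeled Bim-BH3 peptide competitor; inhibitors lower millipolarization by displacing the labeled peptide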
Target sequence (Q07817 whole entry, looked up): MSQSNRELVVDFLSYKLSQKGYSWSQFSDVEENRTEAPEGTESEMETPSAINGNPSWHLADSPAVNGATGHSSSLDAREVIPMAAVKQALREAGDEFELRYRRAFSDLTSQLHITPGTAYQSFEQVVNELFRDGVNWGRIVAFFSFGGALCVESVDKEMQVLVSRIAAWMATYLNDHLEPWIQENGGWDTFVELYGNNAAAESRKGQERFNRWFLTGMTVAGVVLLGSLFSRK
EBV gp42 inh = Epstein-Barr virus gp42 inhibitors, primary screen, biochemical, uHTS, fluorescence polarization. Glycoprotein 42 (Epstein-Barr virus (strain AG876)), Q1HVG2. Fluorescence polarization binding assay, mP read-out. inhibition, % (tested at 21.74 µM). actives 0.42% (n = 220,000). AID 1085, 2008; in the data active = inhibition above about 50%
GLD-1 TGE inh = GLD-1/TGE RNA complex disruptors, primary screen, biochemical, fluorescence polarization | Female germline-specific tumor suppressor gld-1 (Caenorhabditis elegans), Q17339 | purified GLD-1 + fluorescein TGE RNA | inhibition, % at 5.96 µM | actives 0.44% (n = 320,000);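 active = percent inhibition above a per-plate cutoff, the plate mean of test compounds plus 3 SD, cut at about 30% in these data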;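 note: 0% = DMSO wells with GLD-1 and probe and 100% = wells lacking GLD-1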
Target sequence (Q17339 whole entry, looked up): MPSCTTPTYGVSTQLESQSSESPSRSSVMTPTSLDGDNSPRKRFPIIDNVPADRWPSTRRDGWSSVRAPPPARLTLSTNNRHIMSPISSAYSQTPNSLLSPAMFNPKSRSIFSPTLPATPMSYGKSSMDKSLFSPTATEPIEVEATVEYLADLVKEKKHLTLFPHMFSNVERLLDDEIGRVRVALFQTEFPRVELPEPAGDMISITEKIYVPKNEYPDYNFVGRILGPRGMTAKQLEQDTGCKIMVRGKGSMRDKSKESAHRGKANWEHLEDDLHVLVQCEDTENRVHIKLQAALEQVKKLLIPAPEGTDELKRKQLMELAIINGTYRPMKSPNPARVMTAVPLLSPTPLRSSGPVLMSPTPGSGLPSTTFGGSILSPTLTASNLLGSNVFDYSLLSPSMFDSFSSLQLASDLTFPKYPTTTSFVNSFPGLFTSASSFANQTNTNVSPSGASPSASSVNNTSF
E coli Lon inh = inhibitors of E. coli Lon protease, primary screen, biochemical, fluorescence polarization. P0A9M0. purified E. coli Lon protease. inhibition, % at 7.94 µM. actives 0.42% (n = 360,000); in the data active = inhibition above about 13%, passing the limit was not always enough;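 note: 0% = enzyme with probe and DMSO and 100% = no enzyme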
MCL1 BIM primary = inhibitors of MCL1 binding to BIM-BH3, primary screen, biochemical, fluorescence polarization | Induced myeloid leukemia cell differentiation protein Mcl-1 (Homo sapiens), Q07820 | GST-MCL1 / FITC-Bim-BH3 fluorescence polarization | inhibition, % at 10.9 µM | actives 0.68% (n = 320,000) | AID 2057, 2009;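 active = inhibition above the mean inhibition of all tested compounds plus 3 SD, set per campaign, cut at about 40% in these data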;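 note: 0% = DMSO wells and 100% = unlabeled Bim-BH3 peptide control; higher means more loss of mP so more displacement of Bim peptide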
E coli Lon conf = E. coli Lon protease inhibitor retest, confirmation, biochemical, fluorescence polarization | shares compounds with E coli Lon inh | purified E. coli Lon | inhibition, % at 7.94 µM | actives 31% (n = 1,400); in the data active = inhibition above about 16%;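 note: 0% = enzyme with probe and DMSO and 100% = no enzyme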
* = called active by the depositor; i = inactive; . = no result shown; + = active, no number.

SMILES	MEX-5 binding	BCLXL inh	EBV gp42 inh	GLD-1 TGE inh	E coli Lon inh	MCL1 BIM primary	E coli Lon conf
O=C(COC(=O)C1CCN(S(=O)(=O)c2cccs2)CC1)c1ccc2c(c1)OCCO2	1.1	-0.7	-26.0	-3.0	14.8*	-1.2	-1.5
Cc1ncc([N+](=O)[O-])n1CC(=O)Nc1cccc(C(F)(F)F)c1	3.9	9.7	.	1.1	29.3*	5.3	-91.4
O=C(O)CCCN1C(=O)/C(=C\c2ccco2)SC1=S	-12.2	.	-2.4	.	-3.5	.	.
COC(=O)c1ccc(NC(=O)CSc2ccccn2)cc1	-1.1	-4.5	-40.8	8.8	-7.5	-8.0	.
CCOCCCNC(=O)C(NC(=O)c1ccccc1O)c1ccc(Cl)cc1 (stereo not given)	0.8	2.0	1.4	-0.5	17.9*	-2.8	-19.1
CC1CN(Cc2c(O)ccc3c(=O)c(-c4ccccc4)coc23)CC(C)O1 (stereo not given)	1.0	4.0	0.4	-0.2	-1.4	-2.8	.
Cc1ccc2c(c1)c1c(n2CC(O)CNC(C)(C)C)CCCC1 (stereo not given)	.	.	4.2	.	15.9*	.	9.6
COc1cc(NC(=O)NS(=O)(=O)c2ccc(C)cc2)cc(OC)c1	0.8	3.2	-6.3	-3.6	8.3	1.4	.
Cc1nn(-c2ccccc2)c2[nH]c(=O)c(CNc3ccc4c(c3)OCCO4)cc12	-3.7	7.9	-0.7	-4.2	21.1*	2.6	43.5*
O=C(O)c1cc(N2N=C(C(F)(F)F)/C(=C/C=C/c3ccco3)C2=O)ccc1Cl	.	.	-10.8	.	27.5*	.	-12.1
O=C1C=CC(=Nc2cccc3c2C(=O)c2ccccc2-3)O1	.	.	.	.	+	.	6.1
CC1CN(C(=S)Nc2ccc(SC(F)F)cc2)CC(C)O1 (stereo not given)	2.2	-0.1	.	3.4	8.1	6.2	.
Cc1nnc(NC(=O)c2ccc3c(c2)NC(=O)CS3)s1	.	-5.8	.	-3.7	25.5*	-3.5	-5.7
OCc1ccccc1-c1cccc2nccn12	.	.	.	.	69.6*	.	4.9
CC(C)Cn1c(NCCN(C)C)nc2c1c(=O)[nH]c(=O)n2C	-0.3	3.4	2.8	3.7	23.8*	-0.5	0.8
CCN1/C(=C/c2ccc3cc(C)cc(C)c3[n+]2CC)Sc2cc(C)ccc21	.	.	-36.6	.	-169.9	.	.
N#CC1=C(N)C(C#N)(C#N)[C@H](c2ccncc2)[C@H]2CN(C(=O)OCc3ccccc3)CC=C12	-3.5	16.1	-23.5	8.9	-6.1	8.3	.
COc1ccc(-c2coc3cc4oc(=O)cc(C)c4cc23)cc1F	0.7	0.7	-3.7	3.8	1.8	2.7	.
O=C1c2c(O)cccc2C(C2OC(CO)[C@@H](O)[C@H](O)[C@H]2O)c2cc(CO)cc(O)c21 (stereo not given in full)	.	10.8	.	5.1	8.2	0.7	.
CC(=O)c1cc(-c2ccccc2)[nH]c1N1CCOCC1	-0.3	17.0	-5.5	6.4	63.5*	9.5	-0.8
CC(Oc1ccc(NC(=O)c2ccco2)cc1)C(=O)N1c2ccccc2CC1C (stereo not given)	1.2	1.5	-19.2	6.0	-1.0	2.0	.
Cc1ccc(C(=O)N/C(N)=N/c2nc3ccccc3o2)cc1	1.2	-1.0	-10.7	-0.3	-7.2	2.8	.
O=C(O)c1ccccc1NS(=O)(=O)c1ccccc1C(F)(F)F	-3.4	4.0	0.9	0.6	-2.7	-0.6	.
O=C(c1cccs1)N(CC1CCCO1)c1nc(-c2ccccc2)cs1 (stereo not given)	-0.8	3.9	-7.0	3.3	16.5*	7.0	17.1*
Cc1cccc(C)c1NC(=O)COC(=O)c1c2c(nc3ccccc13)/C(=C\c1ccc3c(c1)OCO3)CCC2	.	194.0*	97.6*	181.8*	+	+	74.2*
SMILES	MEX-5 binding	BCLXL inh	EBV gp42 inh	GLD-1 TGE inh	E coli Lon inh	MCL1 BIM primary	E coli Lon conf
C[C@@H]1CN([C@H](C)CO)C(=O)c2c(c3ccccc3n2C)-c2ccccc2CO[C@H]1CN(C)Cc1ccccc1	.	.	.	.	16.6*	.	-8.0
O=C(CSc1ccc2c(c1)OCCO2)N1CCN(c2ccccc2O)CC1	.	.	.	.	20.2*	.	-3.5
COc1ccc(C=NOCC(=O)OCC(=O)Nc2ccc(OC)cc2)cc1	.	.	.	2.5	49.7*	.	21.2*
O=c1nc2ccccc2c(NS(=O)(=O)c2ccccc2)n1-c1ccccc1	2.1	2.2	-18.9	-0.5	61.0*	4.2	5.7
COC(=O)C1Sc2[nH]c(=O)sc2C(c2ccc(Cl)cc2)C1C(=O)OC (stereo not given)	0.3	7.6	0.7	6.1	0.3	4.3	.
O=C(c1cccc(Cl)c1)N1CCC2CC1c1cc(-c3ccccc3)ccc12 (stereo not given)	.	.	.	.	-2.7	.	.
CCCCn1c(SCC(=O)Nc2cc(C)on2)nnc1-c1ccco1	1.4	2.7	-4.2	-3.4	14.2*	-2.6	-2.7
CCCCOC(=O)Nc1ccc(S(=O)(=O)Nc2ncccn2)cc1	1.8	-12.7	0.3	-8.3	20.9*	-17.4	29.5*
CN(C(=O)COC(=O)c1cc2c(s1)CCCCC2)c1ccccc1	0.2	-0.9	.	1.1	29.6*	-0.3	2.3
COc1ccc(OC)c(CN2CCCCCC2)c1	-1.9	0.0	.	7.6	20.6*	8.3	121.0*
NS(=O)(=O)c1ccc(CCNC(=O)COc2ccc3c4c(c(=O)oc3c2)CCC4)cc1	0.0	2.6	.	4.2	17.7*	2.4	-39.8
Cc1cc(C(=O)CSc2ccccc2)cc(C)c1O	-2.8	2.4	.	-7.3	-2.7	0.5	.
COC(=O)Nc1ccc(S(=O)(=O)Nc2ncccn2)cc1	0.3	0.9	-8.8	3.3	26.9*	4.8	-77.8
N#Cc1ccccc1NC(=S)Nc1ccc(F)cc1	-0.5	2.0	2.0	8.9	6.9	3.1	.
COc1cc2[nH]c(=S)nc(NCc3ccccn3)c2cc1OC	.	.	36.4	.	26.2*	.	56.5*
Cc1cccc(N2N=C(C(=O)O)CCC2=O)c1	0.5	4.6	.	-1.4	36.7*	1.1	1.7
Cc1ccc(NC(=O)CN(C)CC(=O)Nc2ccccc2Oc2ccccc2)cc1	2.8	-0.8	-3.1	7.0	6.5	-4.1	.
CC(=O)[C@@]1(O)Cc2c(O)c3c(c(O)c2[C@H](O[C@H]2C[C@H](N)[C@H](O)[C@H](C)O2)C1)C(=O)c1ccccc1C3=O	.	.	.	.	+	.	+
C/C(=C\c1ccccc1)C(=O)Nc1ccc(S(=O)(=O)Nc2ncccn2)cc1	-0.2	3.4	7.0	3.5	22.3*	4.5	-17.9
CN(/N=C/c1ccc(N(C)C)cc1)C1=NS(=O)(=O)c2ccccc21	41.6	13.7	.	5.6	47.1*	3.5	i
